For some assays here: Results with a measured potency or affinity are listed apart.
Key:
Parameters in all cases: scale not given: direction of the effect not stated beside the values
[1] = molecular target: Protein translocase subunit SecA (Escherichia coli (strain K12)) (UniProt P10408); test: Assay to Identify E. coli SecA ATPase Inhibitors; format: functional; details: 30 µM
[2] = molecular target: T1, Ubiquitin-activating enzyme e1, putative (Leishmania donovani (strain BPK282A1)) (UniProt E9BSI1); test: Leishmania donovani Ubiquitin Activating Enzyme (LdE1); format: functional; details: 30 µM
T1 sequence (whole entry): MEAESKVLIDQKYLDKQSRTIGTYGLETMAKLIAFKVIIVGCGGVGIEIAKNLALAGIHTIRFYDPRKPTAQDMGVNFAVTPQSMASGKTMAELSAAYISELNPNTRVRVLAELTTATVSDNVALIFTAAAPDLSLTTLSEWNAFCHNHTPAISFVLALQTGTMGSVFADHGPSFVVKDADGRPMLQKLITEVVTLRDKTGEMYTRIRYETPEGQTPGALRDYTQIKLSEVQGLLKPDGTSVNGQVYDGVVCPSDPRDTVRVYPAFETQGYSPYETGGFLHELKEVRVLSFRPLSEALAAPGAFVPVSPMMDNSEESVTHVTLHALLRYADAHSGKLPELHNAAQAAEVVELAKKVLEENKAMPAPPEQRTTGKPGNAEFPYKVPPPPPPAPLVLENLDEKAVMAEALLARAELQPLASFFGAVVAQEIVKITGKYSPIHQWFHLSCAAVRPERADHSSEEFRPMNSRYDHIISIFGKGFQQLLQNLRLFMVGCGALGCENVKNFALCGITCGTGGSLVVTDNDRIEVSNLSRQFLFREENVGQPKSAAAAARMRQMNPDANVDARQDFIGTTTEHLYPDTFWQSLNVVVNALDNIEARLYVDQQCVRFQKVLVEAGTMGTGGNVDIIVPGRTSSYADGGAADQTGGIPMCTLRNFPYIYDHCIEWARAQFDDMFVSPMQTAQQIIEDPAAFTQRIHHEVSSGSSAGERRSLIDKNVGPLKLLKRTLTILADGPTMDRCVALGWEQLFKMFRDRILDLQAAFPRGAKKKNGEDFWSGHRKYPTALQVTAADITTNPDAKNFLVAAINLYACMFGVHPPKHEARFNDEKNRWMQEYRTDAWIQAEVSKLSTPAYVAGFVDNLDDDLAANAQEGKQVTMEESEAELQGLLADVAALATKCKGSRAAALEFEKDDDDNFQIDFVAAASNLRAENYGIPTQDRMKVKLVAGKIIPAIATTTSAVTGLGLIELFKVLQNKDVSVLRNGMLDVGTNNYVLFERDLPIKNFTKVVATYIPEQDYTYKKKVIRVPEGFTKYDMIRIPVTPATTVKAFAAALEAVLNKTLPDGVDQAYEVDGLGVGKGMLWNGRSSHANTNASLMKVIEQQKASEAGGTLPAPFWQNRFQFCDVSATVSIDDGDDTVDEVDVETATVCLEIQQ

[3] = molecular target: AMP-activated protein kinase, AMPK (Homo sapiens) (UniProt P54646+O43741+P54619+Q9UGJ0+Q9Y478+Q13131+Q9UGI9); test: AMP-dependent Kinase enzyme assay. An in vitro enzyme assay that detects ADP turnover that is directly proportional to AMPK activity. This uses naive AMPK that is activated during the assay with MK-8722; format: functional; details: 30 µM
[4] = molecular target: Sialic acid-binding Ig-like lectin 9 (Homo sapiens) (UniProt Q9Y336); test: Hs-Siglec9 ALPHAscreen SOP 20170721; details: 10 µM
Trypanosoma cruzi = test: Trypanosoma cruzi phosphomannomutase and mannose-1-phosphate guanylyltransferase assay; format: functional; details: 10 µM
[5] = molecular target: T2, Arginase-2, mitochondrial (Homo sapiens) (UniProt P78540); test: in vitro enzyme assay to detect the production of urea directly proportional to the activity of Arginase II; format: functional; details: 33.3 µM; further: in the data most compounds retested in dose-response had high values
T2 sequence (whole entry): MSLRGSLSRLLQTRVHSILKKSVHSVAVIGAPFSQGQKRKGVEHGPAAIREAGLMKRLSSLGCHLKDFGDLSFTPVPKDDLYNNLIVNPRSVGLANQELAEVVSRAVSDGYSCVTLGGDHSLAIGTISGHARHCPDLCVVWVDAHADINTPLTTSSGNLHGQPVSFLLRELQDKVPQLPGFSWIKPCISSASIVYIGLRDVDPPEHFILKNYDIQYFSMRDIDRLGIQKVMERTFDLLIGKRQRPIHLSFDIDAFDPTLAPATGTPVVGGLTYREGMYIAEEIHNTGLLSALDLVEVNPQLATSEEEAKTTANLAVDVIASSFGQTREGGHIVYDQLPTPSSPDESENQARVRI

[6] = molecular target: T3, Proteasome subunit beta (Trypanosoma cruzi) (UniProt O96673); test: Trypanosoma cruzi proteasome chymotrypsin-like activity (TcProtChymo) assay.; further: in the data most compounds retested in dose-response had high values; format: functional; details: 9.37 µM
T3 sequence (whole entry): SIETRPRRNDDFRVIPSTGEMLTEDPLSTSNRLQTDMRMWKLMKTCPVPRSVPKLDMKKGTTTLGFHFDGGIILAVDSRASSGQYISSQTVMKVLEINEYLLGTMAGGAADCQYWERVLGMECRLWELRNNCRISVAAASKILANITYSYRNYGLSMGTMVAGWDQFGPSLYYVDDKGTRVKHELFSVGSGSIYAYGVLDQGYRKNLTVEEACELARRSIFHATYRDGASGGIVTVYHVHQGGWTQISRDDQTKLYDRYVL

Homo sapiens = species on record: Homo sapiens; test: To identify inhibition of the IFN signalling (Jak-Stat) pathway via expression of an eGFP reporter gene under the control of an IFN-stimulated response element (ISRE) containing MxA promoter.; format: functional; details: 30 µM
[7] = molecular target: T4, Tyrosyl-tRNA synthetase, putative (Trypanosoma cruzi (strain CL Brener)) (UniProt Q4DSP6); test: Trypanosoma cruzi tyrosyl tRNA synthetase (TcYRS) _High Tyrosine SOP; format: functional; details: 30 µM; further: in the data most compounds retested in dose-response had high values
T4 sequence (whole entry): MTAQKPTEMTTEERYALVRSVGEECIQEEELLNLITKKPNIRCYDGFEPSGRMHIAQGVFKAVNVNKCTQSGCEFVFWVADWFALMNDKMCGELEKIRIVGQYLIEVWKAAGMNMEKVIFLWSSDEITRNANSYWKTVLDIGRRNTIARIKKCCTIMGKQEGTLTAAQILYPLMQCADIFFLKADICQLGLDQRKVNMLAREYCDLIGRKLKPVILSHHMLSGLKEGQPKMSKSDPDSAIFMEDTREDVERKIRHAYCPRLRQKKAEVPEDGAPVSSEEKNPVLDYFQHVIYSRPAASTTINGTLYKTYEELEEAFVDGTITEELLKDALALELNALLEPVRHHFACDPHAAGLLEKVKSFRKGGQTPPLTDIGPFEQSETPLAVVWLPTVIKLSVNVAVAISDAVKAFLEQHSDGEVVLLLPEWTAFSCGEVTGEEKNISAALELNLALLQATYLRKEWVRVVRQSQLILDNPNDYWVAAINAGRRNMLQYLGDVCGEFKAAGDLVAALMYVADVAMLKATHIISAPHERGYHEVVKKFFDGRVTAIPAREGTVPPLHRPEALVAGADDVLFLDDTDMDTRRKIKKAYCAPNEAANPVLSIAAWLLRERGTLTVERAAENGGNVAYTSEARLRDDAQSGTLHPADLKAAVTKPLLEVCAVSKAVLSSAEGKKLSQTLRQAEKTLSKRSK

[8] = molecular target: T4, Tyrosyl-tRNA synthetase, putative (Trypanosoma cruzi (strain CL Brener)); test: Trypanosoma cruzi tyrosyl tRNA synthetase (TcYRS) SOP; format: functional; details: 30 µM
[9] = molecular target: Chromo domain-containing protein 1 (Saccharomyces cerevisiae (strain ATCC 204508 / S288c) (Baker's yeast)) (UniProt P32657); test: ScCHD-1 Enzyme Inhibition Assay; format: functional; details: 30 µM; further: in the data most compounds retested in dose-response had high values
Chain of Chromo domain-containing protein 1 (Saccharomyces cerevisiae (strain ATCC 204508 / S288c) (Baker's yeast)) (P32657 whole entry, the tested form may be a part): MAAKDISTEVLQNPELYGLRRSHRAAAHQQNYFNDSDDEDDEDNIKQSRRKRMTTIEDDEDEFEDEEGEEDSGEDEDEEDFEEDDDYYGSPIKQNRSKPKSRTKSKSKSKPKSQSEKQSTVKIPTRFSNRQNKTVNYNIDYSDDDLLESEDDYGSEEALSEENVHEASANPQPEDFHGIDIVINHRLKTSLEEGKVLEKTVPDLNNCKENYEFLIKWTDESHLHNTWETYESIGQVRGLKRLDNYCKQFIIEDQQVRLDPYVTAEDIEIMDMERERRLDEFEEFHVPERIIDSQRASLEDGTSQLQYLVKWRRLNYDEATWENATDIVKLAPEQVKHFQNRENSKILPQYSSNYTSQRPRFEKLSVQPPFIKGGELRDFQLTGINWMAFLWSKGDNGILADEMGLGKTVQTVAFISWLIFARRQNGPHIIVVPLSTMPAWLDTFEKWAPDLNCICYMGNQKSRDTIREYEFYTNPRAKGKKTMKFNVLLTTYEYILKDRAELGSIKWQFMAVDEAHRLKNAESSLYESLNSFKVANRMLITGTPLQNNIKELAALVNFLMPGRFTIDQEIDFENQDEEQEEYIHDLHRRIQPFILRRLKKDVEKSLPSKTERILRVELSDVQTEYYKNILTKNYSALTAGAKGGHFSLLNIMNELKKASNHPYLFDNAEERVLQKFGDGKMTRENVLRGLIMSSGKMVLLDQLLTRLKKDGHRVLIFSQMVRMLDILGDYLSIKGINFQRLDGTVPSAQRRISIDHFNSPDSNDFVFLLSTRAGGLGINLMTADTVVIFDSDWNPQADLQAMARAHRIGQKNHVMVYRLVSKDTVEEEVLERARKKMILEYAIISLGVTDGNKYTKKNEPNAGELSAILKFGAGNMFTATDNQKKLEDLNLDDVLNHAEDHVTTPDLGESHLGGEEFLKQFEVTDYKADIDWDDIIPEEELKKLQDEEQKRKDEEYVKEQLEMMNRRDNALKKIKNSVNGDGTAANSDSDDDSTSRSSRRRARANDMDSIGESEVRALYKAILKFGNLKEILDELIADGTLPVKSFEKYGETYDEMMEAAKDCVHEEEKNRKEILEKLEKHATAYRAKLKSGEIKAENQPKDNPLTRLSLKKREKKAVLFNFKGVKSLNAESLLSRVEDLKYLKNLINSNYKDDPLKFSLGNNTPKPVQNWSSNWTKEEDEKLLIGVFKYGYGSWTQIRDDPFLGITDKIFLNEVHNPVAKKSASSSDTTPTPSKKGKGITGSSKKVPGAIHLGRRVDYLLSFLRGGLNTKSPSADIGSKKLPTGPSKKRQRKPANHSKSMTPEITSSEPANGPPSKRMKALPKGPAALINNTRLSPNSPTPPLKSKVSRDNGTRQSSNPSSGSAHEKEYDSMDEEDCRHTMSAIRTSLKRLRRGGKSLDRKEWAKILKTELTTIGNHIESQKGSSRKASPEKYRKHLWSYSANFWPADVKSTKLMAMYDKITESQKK

Chain of Sialic acid-binding Ig-like lectin 9 (Homo sapiens) (Q9Y336 whole entry): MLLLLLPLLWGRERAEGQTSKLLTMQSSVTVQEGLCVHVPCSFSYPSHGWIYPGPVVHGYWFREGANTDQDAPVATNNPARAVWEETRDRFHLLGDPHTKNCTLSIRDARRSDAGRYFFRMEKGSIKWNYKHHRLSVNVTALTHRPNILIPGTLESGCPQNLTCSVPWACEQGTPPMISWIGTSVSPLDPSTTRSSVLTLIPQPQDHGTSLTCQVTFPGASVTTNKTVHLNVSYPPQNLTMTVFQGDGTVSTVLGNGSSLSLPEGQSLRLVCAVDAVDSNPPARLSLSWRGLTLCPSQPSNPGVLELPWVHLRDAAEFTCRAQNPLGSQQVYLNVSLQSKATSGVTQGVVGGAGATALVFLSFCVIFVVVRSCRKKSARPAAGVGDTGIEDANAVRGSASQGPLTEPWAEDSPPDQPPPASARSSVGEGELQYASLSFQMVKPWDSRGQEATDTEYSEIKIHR
Chain of Protein translocase subunit SecA (Escherichia coli (strain K12)) (P10408 whole entry): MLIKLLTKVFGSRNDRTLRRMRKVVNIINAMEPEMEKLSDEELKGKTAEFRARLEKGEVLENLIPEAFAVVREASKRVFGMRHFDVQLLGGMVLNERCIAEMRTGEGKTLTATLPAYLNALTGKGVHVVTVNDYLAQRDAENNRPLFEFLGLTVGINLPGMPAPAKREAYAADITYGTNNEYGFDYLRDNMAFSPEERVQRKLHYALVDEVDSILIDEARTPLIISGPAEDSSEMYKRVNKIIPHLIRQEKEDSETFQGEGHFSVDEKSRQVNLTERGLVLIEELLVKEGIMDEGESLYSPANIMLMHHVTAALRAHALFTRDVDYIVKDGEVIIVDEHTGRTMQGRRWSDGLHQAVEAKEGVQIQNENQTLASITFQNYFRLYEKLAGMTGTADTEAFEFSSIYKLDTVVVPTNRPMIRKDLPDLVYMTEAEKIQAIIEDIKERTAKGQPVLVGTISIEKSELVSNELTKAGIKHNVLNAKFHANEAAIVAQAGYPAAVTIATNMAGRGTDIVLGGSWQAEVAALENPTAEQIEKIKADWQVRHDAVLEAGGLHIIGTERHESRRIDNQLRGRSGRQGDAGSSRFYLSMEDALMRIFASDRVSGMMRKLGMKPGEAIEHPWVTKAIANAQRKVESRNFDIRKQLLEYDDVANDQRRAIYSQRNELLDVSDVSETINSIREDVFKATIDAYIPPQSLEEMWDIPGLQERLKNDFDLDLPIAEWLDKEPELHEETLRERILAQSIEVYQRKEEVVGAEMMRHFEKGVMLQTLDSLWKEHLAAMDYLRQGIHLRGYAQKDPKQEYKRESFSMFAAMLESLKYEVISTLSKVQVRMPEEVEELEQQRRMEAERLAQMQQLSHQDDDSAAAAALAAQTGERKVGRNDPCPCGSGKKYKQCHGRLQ

| Compound | Percent Effect [1] [%] | Percent Effect [2] [%] | Percent Effect [3] [%] | Percent Effect [4] [%] | Percent Effect (Trypanosoma cruzi) [%] | Percent Effect [5] [%] | Percent Effect [6] [%] | Percent Effect (Homo sapiens) [%] | Percent Effect [7] [%] | Percent Effect [8] [%] | Percent Effect [9] [%] |
| --- | --- | --- | --- | --- | --- | --- | --- | --- | --- | --- | --- |
| O=C1CC(c2cccs2)c2snc(C(=O)O)c2N1 (stereo unspecified) | -2.26 | 4.17 | -2.53 | 8.18 | 4.76 | 3.09 | 2.63 | 1.26 | 2.1 | 5.13 | -3.46 |
| Cc1cccc(-c2ccc(C(=O)NCC3CCOC3)c(=O)[nH]2)c1 (stereo unspecified) | -2.02 | 10.8 | -7.21 | 7.34 | -0.472 | -4.41 | -0.18 | 12.2 | 5.42 | 11.1 | -8.03 |
| COc1ccc(C(O)CNc2c(C#N)c(=O)n(C)c(=O)n2C)cc1 (stereo unspecified) | 0.0916 | 12.7 | 4.15 | -13.6 | -6.33 | 5.32 | 2.87 | 9.61 | 5.42 | 11.4 | -5.56 |
| CCCNC(=O)C(C)n1cc(Br)cn1 (stereo unspecified) | -2.1 | 7.79 | -0.549 | 2.6 | -1.87 | -194 | 5.49 | -4.17 | 4.3 | 18.5 | 0.506 |
| CCc1nnc2n1CCN(C(=O)Cc1csc(-c3ccco3)n1)C2 | -4.35 | 15.2 | -5.8 | 9.4 | -1.04 | 3.8 | 8.76 | 13.3 | 4.43 | 11.4 | -4.32 |
| CN(C)C(=O)Cc1ccc(NC(=O)NC2CCCCC2)cc1 | -1.35 | -5.41 | -1.19 | 3.35 | 6.56 | -2.86 | 16 | 11 | 1.59 | 7.32 | -0.0586 |
| COCC(=O)N1CC[C@H]2C[C@@H](c3nnc(C4CC4)o3)O[C@@H]2C1 | -5.18 | 18.7 | -7.93 | 0.755 | 1.74 | -57.2 | 19.5 | -2.44 | 4.17 | 17.5 | -6.39 |
| Cc1cc(CN2CCN(C(=O)CCc3cccc(F)c3F)CC2)on1 | 2.13 | 0 | -6.33 | 7.49 | 5.99 | 10.9 | 0.862 | -0.409 | -0.529 | 4.88 | 0.403 |
| CC(C)CCN1CC2(CCCN(C(=O)c3cscn3)C2)CCC1=O (stereo unspecified) | -3.18 | 7.79 | 1.5 | 11.5 | 4.82 | -66.2 | 8.98 | -4.77 | 5.38 | 13.6 | -0.298 |
| Cc1nc(C)n(CC2CN(c3ccc(C#N)cn3)CCO2)n1 (stereo unspecified) | -4.11 | 10.5 | -4.42 | 10.3 | 5.88 | 1.44 | 6.51 | -2.74 | 6.4 | 18.5 | -3.17 |
| FC(F)(F)COCCN1CCCC(c2noc(C3CC3)n2)C1 (stereo unspecified) | -2.95 | 5.33 | -7.13 | 6.38 | 7.3 | -0.521 | 16.7 | 16.5 | 3.83 | 11.1 | 101 |
| CCOCCn1nc(C)cc1C(=O)N1CC[C@](C)(O)[C@H](C)C1 | -5.83 | 5.41 | -0.231 | 3.85 | -4.25 | -1.91 | 6.03 | -3.48 | 2.65 | 9.76 | -1.04 |
| O=C(c1ccsc1)N1CCOC2(CCN(Cc3cccnc3)CC2)C1 | -1.61 | -2.67 | 3.67 | 7.65 | 0.579 | -3.4 | 8.38 | -17 | 3.12 | 5 | -6.25 |
| CC(NC(=O)C1=NN(C)C(=O)CC1)c1ccc(Cl)cc1Cl (stereo unspecified) | -2.53 | 16.4 | 8.07 | 9.9 | 2.74 | 8.64 | 11.9 | 16.3 | 2.15 | 20 | -7.04 |
| O=C(CCc1ccc(Cl)s1)N1CCCC(n2cncn2)C1 (stereo unspecified) | -2.21 | -2.53 | 3.52 | 6.43 | -0.0944 | 5.32 | -3.36 | -2.4 | 0.493 | -1.27 | 0.688 |
| COc1cc(CCC(=O)NCC2CCCN2C)ccc1OCC(F)(F)F (stereo unspecified) | -2.12 | 7.89 | -14 | 4.13 | -0.0934 | -2.88 | 11.4 | 14.2 | 5.42 | 16.1 | -7.41 |

From ChEMBL document CHEMBL3988442, “University of Dundee, Small-Polar-MMV Screening Library” (2021)
